# Experimental data taken from PubChem BioAssay (NCATS).
# Values joined by “and” are separate entries in the source; they are usually repeats but may differ in a detail not shown here. Equal values may be shown once. Records with an inconclusive call do not appear. Where a call stands in place of a potency, no number is given. Active and inactive are the calls of the source. The call rests on the fitted dose curve; in most records, active means well fitted curve in the direction sought with a large enough effect; inconclusive means small, poorly fitted or top-dose-only effect, or another doubt; inactive means no such curve, though single readings can be large; an effect the other way counts as inactive or inconclusive.
# How the values were obtained:
# [1] = qHTS for Inhibitors of Ubiquitin-specific Protease USP2a Using CHOP2 as the Reporter: K633 Counterscreen (AID 652168); further: series mostly up to about 57 µM
# Summary of the method: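 Detection-system control: fluorescence of K48-linked DiUb-4IQF substrate (100 nM as added) tracked over time, Ex 525/Em 598, with pinned compounds and no enzyme, in pH 8 Tris buffer containing beta-mercaptoethanol and 0.05% Chaps.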
# [2] = target: Ubiquitin carboxyl-terminal hydrolase 2 (Homo sapiens) (UniProt O75604); test: qHTS for Inhibitors of Ubiquitin-specific Protease USP2a Using CHOP2 as the Reporter: K484 Substrate (AID 652173);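 further: cleavage of internally quenched K48 di-ubiquitin substrate measured as rising fluorescence over time; potency means the concentration at half of the fitted maximal effect; nearly all actives have a fitted effect of over 70% in size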
# Summary of the method: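 Kinetic fluorescence (Ex 525/Em 598) tracked cleavage of an internally quenched K48 di-ubiquitin substrate, added as a 100 nM solution. The enzyme was added as a 5 nM USP2 solution before compound pinning, with no-enzyme controls. Buffer: Tris pH 8, beta-mercaptoethanol, CHAPS.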
# [3] = target: Tyrosine-protein kinase Yes (Homo sapiens) (UniProt P07947); test: qHTS for small molecule inhibitors of Yes1 kinase: Primary Screen (AID 686947); further: nearly all actives have a fitted effect of over 60% in size; further: potency means the concentration at half of the fitted maximal effect
# Summary of the method: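 ADP-Glo luminescence reports ADP formed by 4 nM Yes1 phosphorylating poly(E4Y) (0.3 mg/mL) with 0.1 mM ATP for 60 min at room temperature, following 20 min compound preincubation; normalised between DMSO wells with and without enzyme.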
# [4] = qHTS for small molecule inhibitors of Yes1 kinase: Counter Assay (AID 686950);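 further: no kinase present so only ADP-Glo detection of a fixed ADP amount is tested; luminescence from ADP-Glo reporting ADP in a fixed ATP and ADP mixture; series mostly up to about 77 µM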
# Summary of the method: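 Measuring interference with ADP-Glo, the assay ran 60 min at room temperature on an ATP/ADP mix lacking enzyme. Values were normalized to ATP-plus-ADP (maximum) and ATP-only (minimum) DMSO controls.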
# Chain of Tyrosine-protein kinase Yes (Homo sapiens) (P07947 whole entry, looked up): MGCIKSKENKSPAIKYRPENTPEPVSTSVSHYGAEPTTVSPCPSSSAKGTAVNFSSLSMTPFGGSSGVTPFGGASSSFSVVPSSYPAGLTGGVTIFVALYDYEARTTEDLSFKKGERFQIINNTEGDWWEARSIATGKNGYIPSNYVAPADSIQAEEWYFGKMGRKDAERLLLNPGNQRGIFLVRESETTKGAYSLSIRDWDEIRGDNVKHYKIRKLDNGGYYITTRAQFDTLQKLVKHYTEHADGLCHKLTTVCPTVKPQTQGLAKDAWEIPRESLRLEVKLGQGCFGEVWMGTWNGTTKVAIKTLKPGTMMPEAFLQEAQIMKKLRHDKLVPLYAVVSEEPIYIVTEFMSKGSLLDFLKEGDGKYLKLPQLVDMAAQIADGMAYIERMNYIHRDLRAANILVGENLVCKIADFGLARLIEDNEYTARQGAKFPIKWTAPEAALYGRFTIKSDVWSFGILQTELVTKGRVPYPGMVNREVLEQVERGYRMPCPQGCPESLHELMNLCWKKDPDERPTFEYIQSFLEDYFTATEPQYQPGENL
# Chain of Ubiquitin carboxyl-terminal hydrolase 2 (Homo sapiens) (O75604 whole entry, looked up): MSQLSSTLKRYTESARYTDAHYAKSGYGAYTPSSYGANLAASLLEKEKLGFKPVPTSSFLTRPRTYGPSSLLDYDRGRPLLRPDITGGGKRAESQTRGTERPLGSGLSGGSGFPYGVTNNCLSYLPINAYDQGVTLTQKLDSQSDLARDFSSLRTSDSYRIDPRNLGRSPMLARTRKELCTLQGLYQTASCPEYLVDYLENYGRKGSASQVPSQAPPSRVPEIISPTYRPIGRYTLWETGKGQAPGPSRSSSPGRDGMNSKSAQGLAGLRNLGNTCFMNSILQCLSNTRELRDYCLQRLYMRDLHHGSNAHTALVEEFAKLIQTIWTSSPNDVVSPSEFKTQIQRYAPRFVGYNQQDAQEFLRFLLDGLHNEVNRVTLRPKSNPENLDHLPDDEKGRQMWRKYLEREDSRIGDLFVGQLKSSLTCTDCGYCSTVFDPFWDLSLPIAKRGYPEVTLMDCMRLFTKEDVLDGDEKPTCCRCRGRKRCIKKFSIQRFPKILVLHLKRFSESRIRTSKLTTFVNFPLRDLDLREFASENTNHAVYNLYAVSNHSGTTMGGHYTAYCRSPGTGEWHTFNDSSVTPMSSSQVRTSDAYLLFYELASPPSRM
structure (smiles),measurement,setting,value
O=C(Nc1ccc(S(=O)(=O)Nc2nccs2)cc1)c1ccc(-c2ccccc2)cc1,outcome,[1],inactive
same,Potency,[2],24.3 µM (active)
N#Cc1ccccc1S(=O)(=O)Nc1cnccc1C(=O)Nc1nc(-c2ccccc2)cs1,outcome,[1],inactive
same,Potency,[2],7.69 µM (active)
CC(Oc1cc(-n2cnc3ccc(OCC4CCN(C)CC4)cc32)sc1C(N)=O)c1ccccc1C(F)(F)F (configuration not stated),Potency,[3],1.46 µM (active)
same,outcome,[4],inactive
Cc1cc(O)cc(C)c1C=Cc1cncc(-c2nn[nH]n2)c1,Potency,[3],0.0654 µM (active)
same,outcome,[4],inactive
Oc1cccc(-c2nc(-c3ccccc3)[nH]c2-c2ccncc2)c1,Potency,[3],0.923 µM (active)
same,outcome,[4],inactive
Cc1nnc(-c2ccc(C)c(-c3ccc(C(=O)NCc4ccc(Cl)cc4)cc3)c2)o1,Potency,[3],inactive
COC(=O)c1sc(-n2cnc3cc(OC)c(OC)cc32)cc1OCc1ccccc1C(F)(F)F,Potency,[3],0.654 µM (active)
CN1CCC(n2cnc(-c3ccc(F)cc3)c2-c2ccnc(NCCO)n2)CC1,Potency,[3],inactive
same,outcome,[4],inactive
FC(F)(F)c1cccc(Nc2nccc(-c3cnn4nc(-c5ccccc5)ccc34)n2)c1,Potency,[3],14.6 µM (active)
same,outcome,[4],inactive
COc1ccccc1Nc1ncc(-c2ccccc2)o1,Potency,[3],9.23 µM (active)
same,outcome,[4],inactive
CCNC(=O)OC1CNC(C#Cc2cc3ncnc(Nc4ccc(OCc5cccc(F)c5)c(Cl)c4)c3s2)C1 (configuration not stated),Potency,[3],8.23 µM (active)
O=C(NCC1CC1)c1ccc(-c2cccc(C(=O)NC3CC3)c2)cc1,Potency,[3],inactive
Clc1ccc(CNc2nccc(-c3cnn4ncccc34)n2)cc1,Potency,[3],inactive
Cc1cc(Cl)cc2c(N=Nc3ccc(S(N)(=O)=O)cc3)c(O)[nH]c12,Potency,[3],10.4 µM (active)
same,outcome,[4],inactive
COc1cc(Nc2nccc(Nc3ccc4c(C)[nH]nc4c3)n2)cc(OC)c1OC,Potency,[3],0.0923 µM (active)
Fc1ccc(-c2ncn(C3CCNCC3)c2-c2ccnc(Oc3ccccc3)n2)cc1,Potency,[3],11.6 µM (active)
CCn1c(-c2nonc2N)nc2c(C#CCN)ncc(OCCCN)c21,Potency,[3],inactive
same,outcome,[4],inactive
Cc1ccc2c(-c3ccnc(Nc4ccccc4)n3)c(-c3ccc(F)cc3)nn2n1,Potency,[3],0.116 µM (active)
COc1cc(C=NNc2ncnc3c2cnn3C(C)C)ccc1O,Potency,[3],0.184 µM (active)
same,outcome,[4],inactive
COc1cc2ncn(-c3cc(OC(C)c4ccccc4Cl)c(C(N)=O)s3)c2cc1OC (configuration not stated),Potency,[3],2.92 µM (active) and 733 nM (active)
COc1cccc(COc2cc(-n3cnc4ccccc43)sc2C(N)=O)c1,Potency,[3],inactive
same,outcome,[4],inactive
CS(=O)(=O)CCNCc1ccoc1-c1ccc2ncnc(Nc3ccc(OCc4ccccc4)cc3)c2c1,Potency,[3],3.68 µM (active)
same,outcome,[4],inactive
NC(=O)c1cccc(Nc2nccc(Nc3cccc4[nH]ncc34)n2)c1,Potency,[3],0.0292 µM (active)
CCn1cc(-c2ccnc3[nH]ccc23)c(-c2cccc(NC(=O)Nc3ccc(OCc4ccccc4)cc3)c2)n1,Potency,[3],9.23 µM (active)
same,outcome,[4],inactive
Cc1ccc(NC(=O)CC2CC2)cc1-c1ccc(C(=O)NCC2CC2)cc1,Potency,[3],inactive
same,outcome,[4],inactive
O=S1CCN(Cc2ccc(-c3ccc4ncnc(Nc5ccc(OCc6ccccc6)c(Cl)c5)c4c3)o2)CC1,Potency,[3],0.368 µM (active)
same,outcome,[4],inactive
CCCN1CCC(c2ccc(Nc3nc(Nc4cc(F)ccc4C(N)=O)c4cc[nH]c4n3)c(OC)c2)CC1,Potency,[3],inactive
Cc1ccc2c(-c3ccnc(Nc4cccc(C(F)(F)F)c4)n3)c(-c3ccccc3)nn2n1,Potency,[3],0.146 µM (active)
same,outcome,[4],inactive
Cc1cc(O)cc(C)c1C=Cc1cncc(C(=O)N(C)C)c1,Potency,[3],23.2 µM (active)
same,outcome,[4],inactive
O=C(Nc1n[nH]c2nc(-c3ccco3)c(Br)cc12)C1CC1,Potency,[3],8.23 µM (active)
same,outcome,[4],inactive
CC(C)c1ccc(Nc2nccc(-c3cnn4ncccc34)n2)cc1,Potency,[3],26 µM (active)
same,outcome,[4],inactive
N#Cc1ccc(Oc2nccc(-c3c(-c4ccc(F)cc4)ncn3C3CCNCC3)n2)cc1,Potency,[3],inactive
CCC(=O)Nc1ccc(C)c(-c2ccc(C(=O)NCC3CC3)cc2)c1,Potency,[3],inactive
same,outcome,[4],inactive
N#Cc1ccc2c(-c3ccnc(NC4CC4)n3)c(-c3ccc(F)cc3)nn2c1,Potency,[3],26 µM (active)
same,outcome,[4],inactive
COC(=O)Nc1nc2ccc(S(=O)(=O)c3ccc(NC(=O)Nc4cc(C(F)(F)F)ccc4F)cc3)cc2[nH]1,Potency,[3],inactive
same,outcome,[4],inactive
COc1cc2c(cc1Nc1nc(N3CCc4ccccc43)c3cc[nH]c3n1)N(C(=O)CN(C)C)CC2,Potency,[3],inactive
same,outcome,[4],inactive
COc1ccc(-c2cc(-c3cn[nH]c3-c3ccccn3)ccn2)cc1,Potency,[3],14.6 µM (active)
same,outcome,[4],inactive
CCc1cccc(NC(=O)Nc2ccc(Oc3ccc4nc(NC(=O)OC)[nH]c4c3)cc2)c1,Potency,[3],inactive
same,outcome,[4],inactive
NS(=O)(=O)c1ccc(Nc2ncc(-c3ccccc3)o2)cc1,Potency,[3],inactive
same,outcome,[4],inactive
COc1ccc(Nc2ncc(-c3ccccc3)o2)cc1OC,Potency,[3],1.16 µM (active)
same,outcome,[4],inactive
O=C1NC(=O)C(c2ccccc2Cl)=C1Nc1cccc(O)c1,Potency,[3],8.23 µM (active)
same,outcome,[4],inactive
Cc1ccc(O)cc1Nc1ccnc2cc(-c3ccccn3)ccc12,Potency,[3],0.0073 µM (active)
same,outcome,[4],inactive
COc1ccc(-c2nn3ncccc3c2-c2ccnc(Nc3ccc(Cl)c(C(F)(F)F)c3)n2)cc1,Potency,[3],3.68 µM (active)
same,outcome,[4],inactive
COc1ccc2ncnc(Nc3ccc(OCc4ccccc4)cc3)c2c1,Potency,[3],0.733 µM (active)
same,outcome,[4],inactive
CNC(=O)c1cc(-c2ccc(F)cc2)cc(-c2ccc(S(=O)(=O)N3CCCC3)cc2)c1N,Potency,[3],inactive
same,outcome,[4],inactive
CCn1c(-c2nonc2N)nc2ccccc21,Potency,[3],inactive
same,outcome,[4],inactive
CN(c1ccc(NC(=O)Nc2c(Cl)cccc2Cl)cc1)c1ccnc(Nc2cccc(CS(C)(=O)=O)c2)n1,Potency,[3],1.46 µM (active)
same,outcome,[4],inactive
COc1cccc(-n2ncc3c(NN=Cc4ccc(C(=O)NCCN(C)C)cc4)ncnc32)c1,Potency,[3],0.0207 µM (active)
same,outcome,[4],inactive
CCN1CCC(CC(=O)Nc2n[nH]c3nc(-c4cccs4)c(Br)cc23)CC1,Potency,[3],26 µM (active)
same,outcome,[4],inactive
COc1cc(Nc2ncc(-c3ccccc3)o2)cc(OC)c1OC,Potency,[3],0.328 µM (active)
same,outcome,[4],inactive
Cc1ccc2c(-c3ccnc(Nc4ccc5c(c4)OCCO5)n3)c(-c3ccc(C(F)(F)F)cc3)nn2n1,Potency,[3],0.823 µM (active)
same,outcome,[4],inactive
COc1cc2c(cc1Nc1nc(Nc3cccc(F)c3C(N)=O)c3cc[nH]c3n1)N(C(=O)CN1CCN(C(C)C)CC1)CC2,Potency,[3],inactive
same,outcome,[4],inactive
Nc1nccc(-c2c(-c3ccc(F)cc3)ncn2CCCN2CCOCC2)n1,Potency,[3],9.23 µM (active)
same,outcome,[4],inactive
CC1=C(C(=O)Nc2cc(Cl)c3[nH]ncc3c2)C(c2ccc(C(F)(F)F)cc2)CC(=O)N1 (configuration not stated),Potency,[3],2.6 µM (active)
same,outcome,[4],inactive
Cc1ccc(Nc2ccnc(Nc3cccc(C(N)=O)c3)n2)cc1O,Potency,[3],0.0292 µM (active)
same,outcome,[4],inactive
CCS(=O)(=O)c1ccc(OC)c(Nc2ncc(-c3cccc(-c4ccccc4F)c3)o2)c1,Potency,[3],0.463 µM (active)
same,outcome,[4],inactive
COc1cccc(C=NNc2ncnc3c2cnn3-c2cccc(OC)c2)c1,Potency,[3],7.33 µM (active)
same,outcome,[4],inactive
COc1ccc(CNC(=O)c2ccc(-c3cc(-c4nnc(C)o4)ccc3C)cc2)cc1,Potency,[3],inactive
same,outcome,[4],inactive
COc1cc2ncn(-c3cc(OCCc4ccccc4)c(C(N)=O)s3)c2cc1OC,Potency,[3],inactive
same,outcome,[4],inactive
COc1cc(N2CCN(C(C)C)CC2)ccc1Nc1nc(Nc2ccc(F)cc2C(=O)NCC(O)CO)c2cc[nH]c2n1 (configuration not stated),Potency,[3],inactive
same,outcome,[4],inactive
NS(=O)(=O)c1ccc(N=Nc2c(O)[nH]c3ccc(C(=O)NCc4ccncc4)cc23)cc1,Potency,[3],4.63 µM (active)
same,outcome,[4],inactive
NS(=O)(=O)c1cccc(Nc2cc(-c3ccc(F)cc3)[nH]n2)c1,Potency,[3],3.68 µM (active)
same,outcome,[4],inactive
CN(C)CCNC(=O)Nc1ccc(N(C)c2ccnc(Nc3ccc(CS(C)(=O)=O)cc3)n2)cc1,Potency,[3],7.33 µM (active)
same,outcome,[4],inactive
Cc1ccc(NC(=O)c2ccnc(N3CCCC3)c2)cc1-c1ccc(C(=O)NCC2CC2)cc1,Potency,[3],inactive
same,outcome,[4],inactive
COc1cc(Nc2ncc3c(C)nc(-c4cccc(Oc5ccccc5)c4)n3n2)cc(OC)c1OC,Potency,[3],5.19 µM (active)
same,outcome,[4],inactive
NCc1ccc(-c2nc(-c3ccc(Cl)c(O)c3)c(-c3ccncc3)[nH]2)cc1,Potency,[3],0.328 µM (active)
same,outcome,[4],inactive
Nc1nccc(-c2c(-c3ccc(F)cc3)ncn2C2CCNCC2)n1,Potency,[3],2.07 µM (active) and 6.54 µM (active)
same,outcome,[4],inactive
CCS(=O)(=O)c1ccc(OC)c(Nc2ncc(-c3cccc(C(C)=O)c3)o2)c1,Potency,[3],0.292 µM (active)
same,outcome,[4],inactive
O=C1NC(=O)C(c2cccc(Cl)c2)=C1Nc1ccc(O)c(Cl)c1,Potency,[3],9.23 µM (active)
same,outcome,[4],inactive
Cc1ccc(C(=O)NC2CCCCC2)cc1-c1ccc(C(=O)NCC2CC2)cc1,Potency,[3],inactive
same,outcome,[4],inactive
CCn1c(-c2nonc2N)nc2cncc(C(=O)N3CCNCC3)c21,Potency,[3],1.46 µM (active)
same,outcome,[4],inactive
CCn1c(-c2nonc2N)nc2c(C#CC(C)(C)O)nc(OCCNC)cc21,Potency,[3],8.23 µM (active)
same,outcome,[4],inactive
Cc1cc(-c2ccco2)cc(C)c1C=Cc1cncc(-c2nn[nH]n2)c1,Potency,[3],1.04 µM (active)
same,outcome,[4],inactive
N#Cc1c(NC(=O)c2ccc(F)cc2)sc2c1CCCC2,Potency,[3],inactive
same,outcome,[4],inactive
COC(=O)Nc1nc2ccc(Sc3ccc(NC(=O)Nc4cc(C(F)(F)F)ccc4F)cc3)cc2[nH]1,Potency,[3],inactive
same,outcome,[4],inactive
CS(=O)(=O)CCNCc1ccc(-c2ccc3ncnc(Nc4ccc(OCc5ccccc5)c(C(F)(F)F)c4)c3c2)o1,Potency,[3],inactive
same,outcome,[4],inactive
CCn1c(-c2nonc2N)nc2c(C#CC(C)(C)O)ncc(OC3CCNCC3)c21,Potency,[3],26 µM (active)
same,outcome,[4],inactive
